Assay results from PubChem BioAssay (NCI).
Compounds without any hit were thinned out: in the full panel of roughly 79,000, 15% have a hit. Values without a mark were called inactive. Calls of active or inactive are those of the source. Rule as the data show it: active = growth inhibition above about 70%; inactive = the rest.

Tests used:
[1] = NCI Yeast Anticancer Drug Screen. Data for the rad50 strain (AID 155);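 also: 0% = growth of vehicle-only cultures of the same strain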; conditions: S. cerevisiae rad50 strain growth inhibition, active compounds read high
In short: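 Vehicle-treated cultures provide the reference for the growth inhibition reported for compound-exposed, repair-deficient yeast.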

[2] = NCI Yeast Anticancer Drug Screen. Data for the mec2-1 strain (AID 157); conditions: S. cerevisiae mec2-1 strain, active compounds read high
In short: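 Compounds were applied to mec2-1 yeast cells. Their growth was then compared with that of vehicle-treated cultures to give growth inhibition.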

[3] = NCI Yeast Anticancer Drug Screen. Data for the sgs1 mgt1 strain (AID 161);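 also: 0% = growth of cultures given vehicle only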; conditions: S. cerevisiae sgs1 mgt1 strain, active compounds read high
In short: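 Compounds are added to genetically altered yeast, and growth is compared with cultures given vehicle alone to give percent inhibition.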

[4] = NCI Yeast Anticancer Drug Screen. Data for the cln2 rad14 strain (AID 165);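 also: 0% = growth equal to vehicle treated cultures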; conditions: S. cerevisiae cln2 rad14 strain, active compounds read high
In short: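 Strain: cln2 rad14 yeast, altered in cell cycle control and DNA damage repair. Read-out: growth inhibition vs vehicle.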

[5] = NCI Yeast Anticancer Drug Screen. Data for the bub3 strain (AID 167); conditions: S. cerevisiae bub3 mutant strain, active compounds read high
In short: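 Mutant yeast screening strain plus compound; vehicle-treated cultures serve as the 0% inhibition reference.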

[6] = NCI Yeast Anticancer Drug Screen. Data for the mlh1 rad18 strain (AID 175); conditions: S. cerevisiae mlh1 rad18 strain growth inhibition, active compounds read high
In short: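 A repair-deficient yeast strain is exposed to test compound, and growth is scored relative to vehicle-treated controls.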

[7] = at 5.0 µM (retest, dose inferred, filed as 0.5)
[8] = at 50.0 µM (retest, dose inferred, filed as 5.0)

Row | Structure (SMILES) | growth inhibition [1, 7] | growth inhibition [1, 8] | growth inhibition ([1]; at 50.0 µM) | growth inhibition [2, 7] | growth inhibition [2, 8] | growth inhibition ([2]; at 50.0 µM) | growth inhibition [3, 7] | growth inhibition [3, 8] | growth inhibition ([3]; at 50.0 µM) | growth inhibition [4, 7] | growth inhibition [4, 8] | growth inhibition ([4]; at 50.0 µM) | growth inhibition [5, 7] | growth inhibition [5, 8] | growth inhibition ([5]; at 50.0 µM) | growth inhibition [6, 7] | growth inhibition [6, 8] | growth inhibition ([6]; at 50.0 µM)
1 | Oc1c(Cl)cc(Cl)cc1C(c1cc(Cl)cc(Cl)c1O)C(Cl)(Cl)Cl | -2% | 99% (active) | 99% (active) | 0% | 100% (active) | 99.5% (active) | -4% | 99% (active) | 99.5% (active) | -2% | 97% (active) | 98.7% (active) | -2% | 99% (active) | 99.2% (active) | 0% | 99% (active) | 99.2% (active)
2 | CCOC(=O)C1=C(C(=O)c2ccccc2)C(c2cccc([N+](=O)[O-])c2)C(C(=O)c2ccccc2)=C(C(=O)OCC)N1 | -3% | 60% | 56.2% | 5% | 33% | 25.6% | 21% | 36% | 25.6% | -9% | 27% | 17% | -7% | 63% | 38.5% | -28% | 42% | 67.7%
3 | COc1cc(N(CCC#N)CCC#N)ccc1/C(N=Nc1ccc(C(=O)O)cc1)=N/NC(=O)c1cc(Br)ccc1O | 9% | 26% | 74.8% (active) | 12% | 24% | 62.1% | -13% | 20% | 25.7% | 6% | 12% | 34% | 14% | 40% | 59.2% | 8% | 21% | 50.3%
4 | CC(C)=CCCC(C)C1=C(O)C(=O)C(C)=CC1=O (stereo not given) | 25% | 97% (active) | 88.8% (active) | 19% | 98% (active) | 93.3% (active) | 15% | 99% (active) | 90.8% (active) | 24% | 86% (active) | 70% | 19% | 99% (active) | 90.6% (active) | 25% | 98% (active) | 87% (active)
5 | Cc1cc(=O)oc2cc(O)cc(O)c12 | 0% | -1% | 16.5% | -4% | -2% | -8.95% | -11% | -4% | -8.8% | 0% | -11% | -18.6% | -3% | 6% | -14.7% | -5% | 1% | 6.8%
6 | O=C1C=CC(=O)N1c1ccc(O)cc1 | 15% | 94% (active) | 96.3% (active) | 23% | 98% (active) | 98.4% (active) | 18% | 86% (active) | 94.1% (active) | -1% | 98% (active) | 98.3% (active) | 4% | 97% (active) | 96.8% (active) | 11% | 98% (active) | 91.8% (active)
7 | O=C1C=CC(=O)N1c1cccc2c1CCCC2 | 99% (active) | 99% (active) | 91.9% (active) | 100% (active) | 100% (active) | 93.8% (active) | 100% (active) | 99% (active) | 94.7% (active) | 99% (active) | 99% (active) | 93.5% (active) | 100% (active) | 99% (active) | 93.6% (active) | 99% (active) | 99% (active) | 93.1% (active)
8 | O=C(c1ccccc1)c1cc2ccccc2oc1=O | 1% | 71% (active) | 63.1% | 5% | 35% | 13.3% | 1% | 63% | 60.5% | 4% | 52% | 37.8% | -6% | 61% | 10.8% | 9% | 81% (active) | 79% (active)
9 | N#CC1c2ccccc2C=CN1C(=O)CCCl (stereo not given) | 7% | 41% | 6.05% | 2% | 36% | 34.2% | 11% | 34% | 53.5% | 8% | 42% | 17.1% | 15% | 74% (active) | 74.3% (active) | -11% | 38% | 29.1%
10 | CCCCOS(=O)(=O)c1ccccc1 | 7% | -25% | -6% | 10% | 1% | -2.6% | 0% | 1% | 8.95% | 5% | 0% | -23.1% | -23% | -6% | 0.8% | 3% | 1% | 14.2%
11 | CCc1cnc2ccccc2c1/C=C/c1ccc(N(C)C)cc1 | -13% | 96% (active) | 98.4% (active) | 9% | 96% (active) | 97.3% (active) | 4% | 96% (active) | 92.3% (active) | -36% | 94% (active) | 93.1% (active) | 21% | 97% (active) | 96.8% (active) | -8% | 94% (active) | 94.7% (active)
12 | CN(C)CCSC1=Nc2ccc(Cl)cc2C(c2ccccc2Cl)N(C)C1 (stereo not given) | 8% | 80% (active) | 96.7% (active) | 3% | 47% | 95.7% (active) | 3% | 78% (active) | 88.3% (active) | 4% | 27% | 80.2% (active) | 0% | 82% (active) | 97% (active) | 10% | 84% (active) | 95.8% (active)
13 | COC(=O)Nc1nc2ccc(C3(c4ccc(F)cc4)OCCO3)cc2[nH]1 | 25% | 51% | -6.5% | 9% | 67% | 35% | 20% | 55% | 79% (active) | 11% | 36% | 56.2% | 22% | 72% (active) | 84.1% (active) | 18% | 76% (active) | 80% (active)
14 | Fc1cccc(F)c1C1SCc2nc3cc4ccccc4cc3n21 (stereo not given) | 35% | 83% (active) | 23.1% | 24% | 66% | 56.3% | 23% | 47% | 78.5% (active) | 27% | 31% | 80.1% (active) | 30% | 75% (active) | 80.2% (active) | 28% | 75% (active) | 42.5%
15 | C=C(C(N)=O)C(N)C(=O)O (stereo not given) | -5% | 9% | -20.1% | 6% | -2% | 9.85% | -1% | 0% | 13.1% | 9% | 2% | -7.4% | -16% | -2% | 40.5% | 11% | 32% | 7.45%
16 | C=C(CO)C(=O)OC1CC(=C)C2CC(O)C(C)C2C2OC(=O)C(=C)C12 (stereo not given) | 20% | 97% (active) | 86.7% (active) | 15% | 98% (active) | 52.5% | 10% | 97% (active) | 92.5% (active) | 13% | 89% (active) | 32.4% | 9% | 97% (active) | 79.4% (active) | 26% | 98% (active) | 87.7% (active)
17 | CCCC[n+]1c(/C=C\c2c(OC)cc(OC)cc2OC)ccc2ccccc21 | 64% | 97% (active) | 88.8% (active) | 61% | 99% (active) | 90.8% (active) | 67% | 99% (active) | 91.7% (active) | 56% | 99% (active) | 89.7% (active) | 86% (active) | 98% (active) | 90.1% (active) | 44% | 97% (active) | 88% (active)
18 | O=[N+]([O-])c1ccc(C2N(Cc3ccc(Cl)cc3)CCN2Cc2ccc(Cl)cc2)cc1 | 58% | 94% (active) | 82.2% (active) | 48% | 97% (active) | 56.5% | 79% (active) | 100% (active) | 85.8% (active) | 51% | 95% (active) | 64.5% | 78% (active) | 99% (active) | 87.6% (active) | 79% (active) | 98% (active) | 79.8% (active)
19 | O=Nc1ccc2ccccc2c1O | -3% | 64% | 85.7% (active) | 3% | 88% (active) | 89.8% (active) | -6% | 37% | 86.8% (active) | 25% | 63% | 58.5% | 3% | 93% (active) | 89.5% (active) | 14% | 93% (active) | 84% (active)
20 | NC(CS/C(Cl)=C/Cl)C(=O)O (stereo not given) | 48% | 92% (active) | 92.3% (active) | 47% | 96% (active) | 93.8% (active) | 34% | 94% (active) | 93.5% (active) | 41% | 96% (active) | 92.3% (active) | 19% | 94% (active) | 89.4% (active) | 89% (active) | 97% (active) | 97.5% (active)
